Measurements: PubChem BioAssay (NCI)
About 83,000 compounds went through this panel and 20% of them were active in at least one assay; those are over-represented in the sample as a whole.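 For each line, cells grew in 96-well plates with the test compound present at a single concentration for 48 hours.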 The source made the active and inactive calls. The calls were made as follows: active = growth percent below 10; inactive = the rest.

Columns and labels:
Assay in all cases: NCI-60 one-dose screen, 48 h (100 = growth as untreated, 0 = no growth, -100 = all killed)
Settings in all cases: 10 µM unless noted
DU-145 prostate = tested on: DU-145 prostate
K-562 leukemia = tested on: K-562 leukemia
MALME-3M melanoma = tested on: MALME-3M melanoma
MDA-MB-231 breast = tested on: MDA-MB-231 breast
RXF 393 renal = tested on: RXF 393 renal
SF-268 CNS = tested on: SF-268 CNS
SF-295 CNS = tested on: SF-295 CNS
SF-539 CNS = tested on: SF-539 CNS
UACC-257 melanoma = tested on: UACC-257 melanoma
M14 melanoma = tested on: M14 melanoma
HCT-15 colon = tested on: HCT-15 colon
SNB-75 CNS = tested on: SNB-75 CNS
SNB-19 CNS = tested on: SNB-19 CNS
U251 CNS = tested on: U251 CNS
PC-3 prostate = tested on: PC-3 prostate
SK-MEL-5 melanoma = tested on: SK-MEL-5 melanoma
UACC-62 melanoma = tested on: UACC-62 melanoma
LOX IMVI melanoma = tested on: LOX IMVI melanoma
SK-MEL-28 melanoma = tested on: SK-MEL-28 melanoma

Measured: growth

CN1CCN(c2ccc(Nc3nc(NCCCNS(=O)(=O)c4ccccc4)c4sccc4n3)cc2)CC1
inactive: DU-145 prostate 56.4% | K-562 leukemia 16.7% | MDA-MB-231 breast 38.1% | SF-268 CNS 64.2% | SF-295 CNS 38.4% | HCT-15 colon 27.2% | SNB-75 CNS 89.3% | SNB-19 CNS 56.6% | U251 CNS 13.2% | PC-3 prostate 68.9% | SK-MEL-5 melanoma 24.9% | UACC-62 melanoma 13.2%
active: MALME-3M melanoma -42.8% | RXF 393 renal -29.8% | SF-539 CNS -71.4% | UACC-257 melanoma -15.6% | M14 melanoma -9.06% | LOX IMVI melanoma -22.2% | SK-MEL-28 melanoma -24.3%

Cc1[nH]c(C(=O)Nc2ccccc2OCc2cccc(C(=O)NC3CCNC3)c2)c(Cl)c1Cl (stereo not given)
inactive: MALME-3M melanoma 74.2% | RXF 393 renal 78.8% | SF-268 CNS 74.8% | UACC-257 melanoma 103% | M14 melanoma 24.1% | HCT-15 colon 35.2% | SNB-75 CNS 73.6% | PC-3 prostate 59.1% | SK-MEL-5 melanoma 97.6% | UACC-62 melanoma 75%
active: DU-145 prostate -84.8% | K-562 leukemia 0.128% | MDA-MB-231 breast -57.8% | SF-295 CNS -85% | SF-539 CNS -75.6% | SNB-19 CNS 9.65% | U251 CNS -56.2% | LOX IMVI melanoma -85.1% | SK-MEL-28 melanoma -44.4%

CCC(=C(c1ccc(OCCN2CCCCCC2)cc1)c1ccc(OCCN2CCCCCC2)cc1)c1ccc(Cl)cc1
inactive: DU-145 prostate 39.4% | MDA-MB-231 breast 33.6% | SF-268 CNS 56% | SNB-75 CNS 62% | PC-3 prostate 27.7% | SK-MEL-5 melanoma 21.5%
active: K-562 leukemia -32.8% | MALME-3M melanoma -55.4% | RXF 393 renal -72.3% | SF-295 CNS -77.3% | SF-539 CNS -79.6% | UACC-257 melanoma -55.8% | M14 melanoma -74.4% | HCT-15 colon -58.9% | SNB-19 CNS -21.3% | U251 CNS -69.8% | UACC-62 melanoma -35.4% | LOX IMVI melanoma -89.6% | SK-MEL-28 melanoma -82%

Nc1nc(=O)n([C@H]2C[C@H](O)[C@@H](CO)O2)cc1C=O
inactive: DU-145 prostate 71.7% | K-562 leukemia 97.2% | MALME-3M melanoma 114% | MDA-MB-231 breast 85.1% | RXF 393 renal 103% | SF-268 CNS 110% | SF-295 CNS 103% | SF-539 CNS 100% | UACC-257 melanoma 115% | M14 melanoma 105% | HCT-15 colon 107% | SNB-75 CNS 122% | SNB-19 CNS 106% | U251 CNS 106% | PC-3 prostate 45% | SK-MEL-5 melanoma 101% | UACC-62 melanoma 106% | LOX IMVI melanoma 106% | SK-MEL-28 melanoma 108%

CC1(C)CC[C@]2(C(=O)NCCCCCCN(CCCN)CCCN)CC[C@]3(C)C(=CC[C@@H]4[C@@]5(C)CC[C@H](O)C(C)(C)[C@@H]5CC[C@]43C)[C@@H]2C1
inactive: DU-145 prostate 107% | K-562 leukemia 109% | MALME-3M melanoma 103% | MDA-MB-231 breast 93.7% | RXF 393 renal 113% | SF-268 CNS 97.2% | SF-295 CNS 105% | SF-539 CNS 102% | UACC-257 melanoma 97.6% | M14 melanoma 105% | HCT-15 colon 105% | SNB-75 CNS 95.5% | SNB-19 CNS 96.5% | U251 CNS 94% | PC-3 prostate 103% | SK-MEL-5 melanoma 101% | UACC-62 melanoma 88.1% | LOX IMVI melanoma 98.1% | SK-MEL-28 melanoma 107%

O=C(CSc1nc2ccccc2c(=O)n1-c1ccccc1)N/N=C/c1ccc(Oc2ccc(Cl)cc2)cc1
inactive: DU-145 prostate 38.4% | K-562 leukemia 61.2% | MALME-3M melanoma 51.3% | MDA-MB-231 breast 49.2% | RXF 393 renal 42% | SF-268 CNS 87.1% | SF-295 CNS 83.8% | SF-539 CNS 68.5% | UACC-257 melanoma 96.9% | M14 melanoma 48.8% | HCT-15 colon 60.8% | SNB-75 CNS 60.1% | SNB-19 CNS 33.2% | U251 CNS 15.2% | PC-3 prostate 58.7% | SK-MEL-5 melanoma 71.2% | UACC-62 melanoma 66.6% | LOX IMVI melanoma 14% | SK-MEL-28 melanoma 62.4%

CCCCN1C(=O)/C(=c2\sc3n(c2=O)C2C(NN=3)N(CC)C(=O)N2CC)c2cccc(C)c21 (stereo not given)
active: SF-539 CNS -7.82%
inactive: DU-145 prostate 37.6% | K-562 leukemia 15% | MALME-3M melanoma 54.5% | MDA-MB-231 breast 60% | RXF 393 renal 11.9% | SF-268 CNS 56.2% | SF-295 CNS 29.1% | UACC-257 melanoma 89.4% | M14 melanoma 27% | HCT-15 colon 14.9% | SNB-75 CNS 14.1% | SNB-19 CNS 39.4% | U251 CNS 39.1% | PC-3 prostate 34.4% | SK-MEL-5 melanoma 29.6% | UACC-62 melanoma 38.7% | LOX IMVI melanoma 42.4% | SK-MEL-28 melanoma 68.2%

COc1cc(C(=O)c2cc(C(C)=O)c3cccc(C)n23)cc(OC)c1OC
active: M14 melanoma 5.73% | SNB-75 CNS 5.39%
inactive: DU-145 prostate 68.3% | K-562 leukemia 15.6% | MALME-3M melanoma 46.2% | MDA-MB-231 breast 37.4% | RXF 393 renal 46.6% | SF-268 CNS 54% | SF-295 CNS 17.9% | SF-539 CNS 46.8% | UACC-257 melanoma 56% | HCT-15 colon 17.9% | SNB-19 CNS 39.8% | U251 CNS 30.9% | PC-3 prostate 55.7% | SK-MEL-5 melanoma 33.3% | UACC-62 melanoma 23.3% | LOX IMVI melanoma 39.2% | SK-MEL-28 melanoma 61.8%

CCOP(=O)(OCC)OC[C@]12CCC(C)(C)CC1C1=CC[C@@H]3[C@@]4(C)CCCNC(C)(C)[C@@H]4CC[C@@]3(C)[C@]1(C)CC2 (stereo not given in full)
inactive: DU-145 prostate 82.6% | MALME-3M melanoma 103% | MDA-MB-231 breast 81.1% | RXF 393 renal 64% | SF-268 CNS 80.2% | SF-295 CNS 99.3% | SF-539 CNS 86.3% | UACC-257 melanoma 98.2% | M14 melanoma 83.3% | HCT-15 colon 44.3% | SNB-75 CNS 93.6% | SNB-19 CNS 87% | U251 CNS 56.3% | PC-3 prostate 51.3% | SK-MEL-5 melanoma 80.7% | UACC-62 melanoma 90.5% | LOX IMVI melanoma 25.3% | SK-MEL-28 melanoma 101%
active: K-562 leukemia 2.53%

NS(=O)(=O)c1ccc(CCn2c(-c3ccc(C(=O)O)cc3)nc(-c3ccccc3)c2-c2ccccc2)cc1
inactive: DU-145 prostate 102% | K-562 leukemia 96.8% | MALME-3M melanoma 97.9% | MDA-MB-231 breast 92.6% | RXF 393 renal 104% | SF-268 CNS 93.8% | SF-295 CNS 101% | SF-539 CNS 99.1% | UACC-257 melanoma 105% | M14 melanoma 105% | HCT-15 colon 94.5% | SNB-75 CNS 86.1% | SNB-19 CNS 102% | U251 CNS 110% | PC-3 prostate 93.5% | SK-MEL-5 melanoma 99.1% | UACC-62 melanoma 94.2% | LOX IMVI melanoma 102% | SK-MEL-28 melanoma 102%
